Reference: PubChem BioAssay (NCI)
About 83,000 compounds went through this panel and 20% of them were active in at least one assay; those are over-represented in the sample as a whole.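 Single-concentration screen, 48 h exposure, 96-well plates. Endpoint: percent growth. Below 10 = active.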 Activity calls are given as the source filed them.

What was measured:
Assay in all cases: NCI-60 one-dose screen, 48 h (100 = growth as untreated, 0 = no growth, -100 = all killed)
Settings in all cases: 10 µM unless noted
HCT-15 colon = system: HCT-15 colon
HT29 colon = system: HT29 colon
SNB-75 CNS = system: SNB-75 CNS
U251 CNS = system: U251 CNS
PC-3 prostate = system: PC-3 prostate
SK-MEL-5 melanoma = system: SK-MEL-5 melanoma
UACC-62 melanoma = system: UACC-62 melanoma
LOX IMVI melanoma = system: LOX IMVI melanoma
SK-MEL-28 melanoma = system: SK-MEL-28 melanoma
SK-MEL-2 melanoma = system: SK-MEL-2 melanoma
SN12C renal = system: SN12C renal
UO-31 renal = system: UO-31 renal
TK-10 renal = system: TK-10 renal
ACHN renal = system: ACHN renal
CAKI-1 renal = system: CAKI-1 renal
A498 renal = system: A498 renal
CCRF-CEM leukemia = system: CCRF-CEM leukemia
MOLT-4 leukemia = system: MOLT-4 leukemia
EKVX NSCLC = system: EKVX NSCLC
SNB-19 CNS = system: SNB-19 CNS

Measured: growth

COc1cc(-c2ccc3ncnc(N4CCc5ccc(Cl)cc54)c3c2)cnc1Cl
active: SNB-75 CNS -2.67% | SK-MEL-5 melanoma -1.72% | UO-31 renal 5.14% | A498 renal -4.48% | MOLT-4 leukemia 6.74%
inactive: HCT-15 colon 24% | HT29 colon 15.1% | U251 CNS 45.6% | PC-3 prostate 14.5% | UACC-62 melanoma 10% | LOX IMVI melanoma 11.7% | SK-MEL-28 melanoma 23.8% | SK-MEL-2 melanoma 54.2% | SN12C renal 26.9% | TK-10 renal 29.5% | ACHN renal 14.1% | CAKI-1 renal 12.9% | CCRF-CEM leukemia 12.2%

CCCCCCCCCCCCCCCCCC(=O)Nc1ccc(OC)cc1
inactive: HCT-15 colon 99.1% | HT29 colon 104% | SNB-75 CNS 144% | U251 CNS 102% | PC-3 prostate 93.3% | SK-MEL-5 melanoma 102% | UACC-62 melanoma 97.5% | LOX IMVI melanoma 95.9% | SK-MEL-28 melanoma 110% | SK-MEL-2 melanoma 102% | EKVX NSCLC 94.7% | SN12C renal 99.7% | UO-31 renal 88.8% | TK-10 renal 99.8% | ACHN renal 105% | CAKI-1 renal 98% | A498 renal 105% | CCRF-CEM leukemia 86.4% | MOLT-4 leukemia 102%

Cn1cc(-c2cc3nc(-c4c[nH]c5ccccc45)cc(N)n3n2)c2ccccc21
active: HCT-15 colon -73% | HT29 colon -65.3% | U251 CNS -91.1% | PC-3 prostate -69.7% | SK-MEL-5 melanoma 8.15% | UACC-62 melanoma -88.5% | LOX IMVI melanoma -77.8% | SK-MEL-28 melanoma -97.8% | SK-MEL-2 melanoma -65.5% | SN12C renal -78.5% | UO-31 renal -61.2% | TK-10 renal 8.91% | ACHN renal -73.9% | CCRF-CEM leukemia -38.1% | MOLT-4 leukemia -19.4%
inactive: SNB-75 CNS 91.6% | EKVX NSCLC 55.1% | CAKI-1 renal 29.7% | A498 renal 130%

O=C1Nc2cc(-c3ccc(NS(=O)(=O)c4ccc(-c5ccccc5)cc4)cc3)ccc2/C1=C/c1ccc[nH]1
inactive: HCT-15 colon 14.6% | SNB-75 CNS 53.2% | U251 CNS 28.2% | SK-MEL-5 melanoma 46.2% | UACC-62 melanoma 55% | LOX IMVI melanoma 20.2% | SK-MEL-28 melanoma 52.1% | SK-MEL-2 melanoma 83.1% | EKVX NSCLC 10.9% | SN12C renal 16.3% | UO-31 renal 68.5% | TK-10 renal 49% | ACHN renal 47.4% | A498 renal 75.6% | CCRF-CEM leukemia 32.2% | MOLT-4 leukemia 27.6%
active: HT29 colon 0.595%

CCOc1ccc(-c2cc(-c3cc(C(C)C)c(O)cc3C)nn2-c2ccc(S(N)(=O)=O)cc2)cc1
active: HCT-15 colon 4.81%
inactive: HT29 colon 98.5% | SNB-75 CNS 32.6% | SNB-19 CNS 49% | SK-MEL-5 melanoma 26.3% | UACC-62 melanoma 24% | LOX IMVI melanoma 17.9% | SK-MEL-28 melanoma 58.5% | SK-MEL-2 melanoma 54.5% | EKVX NSCLC 30.9% | SN12C renal 30.6% | UO-31 renal 48.6% | TK-10 renal 84.2% | ACHN renal 54.1% | CAKI-1 renal 58.7% | A498 renal 98.3% | CCRF-CEM leukemia 11.3% | MOLT-4 leukemia 11.6%

NS(=O)(=O)c1ccc(Nc2nc(SCC(=O)c3ccc(F)cc3)nc3ccccc23)cc1
inactive: HCT-15 colon 24.9% | HT29 colon 63.3% | SNB-75 CNS 43.5% | U251 CNS 47.2% | PC-3 prostate 43.1% | SK-MEL-5 melanoma 18.6% | UACC-62 melanoma 26.4% | LOX IMVI melanoma 20.7% | SK-MEL-28 melanoma 55.6% | SK-MEL-2 melanoma 48.3% | EKVX NSCLC 39.1% | SN12C renal 53.8% | UO-31 renal 29.1% | TK-10 renal 80.9% | ACHN renal 49.7% | CAKI-1 renal 47.3% | A498 renal 94.6% | CCRF-CEM leukemia 26.9% | MOLT-4 leukemia 16.8%

CC1=NN(C2=NC(=O)C(CC(=O)Nc3ccccc3C(F)(F)F)S2)C(c2ccc(N(C)C)cc2)C1 (stereo not drawn)
inactive: HCT-15 colon 17.1% | HT29 colon 40.8% | SNB-75 CNS 54.9% | U251 CNS 49.3% | PC-3 prostate 34.6% | SK-MEL-5 melanoma 43.4% | UACC-62 melanoma 41.4% | LOX IMVI melanoma 46.3% | SK-MEL-28 melanoma 42% | SK-MEL-2 melanoma 65.2% | EKVX NSCLC 48.5% | SN12C renal 46.5% | UO-31 renal 41.6% | TK-10 renal 71.5% | ACHN renal 35.8% | CAKI-1 renal 71% | A498 renal 79.2% | CCRF-CEM leukemia 36.9% | MOLT-4 leukemia 28.4%

COc1ccc2[nH]c(=O)c(CSc3ccccc3Nc3nccc(-c4ccc(Cl)cc4)n3)cc2c1
active: SN12C renal -2.68% | CAKI-1 renal -1.64% | MOLT-4 leukemia -2.12%
inactive: HCT-15 colon 25.8% | HT29 colon 17.3% | SNB-75 CNS 23.6% | U251 CNS 37.8% | PC-3 prostate 38.5% | SK-MEL-5 melanoma 25.4% | UACC-62 melanoma 52.6% | LOX IMVI melanoma 19.4% | SK-MEL-28 melanoma 74.1% | SK-MEL-2 melanoma 57.9% | EKVX NSCLC 60% | UO-31 renal 45.8% | TK-10 renal 90.3% | ACHN renal 31% | A498 renal 85.8% | CCRF-CEM leukemia 28.4%
